FPR binder = human FPR ligands by binding competition, primary screen, cell-based, FPRL1 counter-screen, flow cytometry; fMet-Leu-Phe receptor (Homo sapiens), P21462; FPR-expressing cells, fluorescent ligand binding; inhibition, % (concentration not given with the values); hit rate 0.74% among 24,000; AID 440, 2006
Target sequence (P21462 whole entry, looked up): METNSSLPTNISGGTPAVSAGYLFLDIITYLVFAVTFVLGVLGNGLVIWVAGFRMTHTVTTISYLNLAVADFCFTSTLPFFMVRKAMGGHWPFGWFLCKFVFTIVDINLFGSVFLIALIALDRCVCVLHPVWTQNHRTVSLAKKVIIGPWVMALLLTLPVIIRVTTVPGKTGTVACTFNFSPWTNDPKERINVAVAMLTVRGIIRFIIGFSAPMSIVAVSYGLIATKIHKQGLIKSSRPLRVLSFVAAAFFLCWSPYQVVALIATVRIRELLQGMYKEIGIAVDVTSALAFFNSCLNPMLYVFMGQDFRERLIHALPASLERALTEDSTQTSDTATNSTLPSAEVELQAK
VLA-4 allo ag = enhancers of LDV-FITC binding to VLA-4 integrin, primary screen, Jurkat cells, flow cytometry | activation, % at 10 µM (by protocol) | 24,000 tested, under 10 active | Integrin alpha-4 (Homo sapiens), P13612;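 active = fluorescent ligand binding to cells raised by more than 40% of the manganese-induced maximum; inconclusive = compound's own fluorescence above 85% of the ligand control signal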
FPRL1 binder = human FPRL1 ligands by binding competition, primary screen, cell-based, FPR counter-screen, flow cytometry; inhibition, % (no concentration beside the values); N-formyl peptide receptor 2 (Homo sapiens), P25090; AID 441, 2006; FPRL1-expressing cells, fluorescent ligand binding inhibition; hit rate 0.3% among 24,000
Target sequence (P25090 whole entry, looked up): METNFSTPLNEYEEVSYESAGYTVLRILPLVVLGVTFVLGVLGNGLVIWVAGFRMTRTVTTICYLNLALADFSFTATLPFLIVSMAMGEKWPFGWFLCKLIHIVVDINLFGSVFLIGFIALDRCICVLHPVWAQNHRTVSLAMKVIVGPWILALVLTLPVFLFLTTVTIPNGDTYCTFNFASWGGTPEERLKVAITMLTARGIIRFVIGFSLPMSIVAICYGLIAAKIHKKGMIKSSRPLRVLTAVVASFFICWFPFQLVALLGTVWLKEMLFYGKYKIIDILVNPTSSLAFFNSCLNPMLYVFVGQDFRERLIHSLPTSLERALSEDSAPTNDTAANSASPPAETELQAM
Autofluor Jurkat = compound autofluorescence on Jurkat cells, primary screen, artefact control for VLA-4 allosteric ligand project, cell-based, flow cytometry; hit rate 0.61% among 24,000; active compounds read high; 1 = vehicle-only cell background; AID 576, 2007; fluorescence ratio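 (tested at 10 µM compound in the well)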;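 active = fluorescence ratio above 2.44, which is 1 plus 3 SD of all ratios; inconclusive = signal too bright to measure linearly, ratio around 10 or more; inactive = fluorescence ratio below 2.44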;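 note: green fluorescence of cells measured with 488 nm excitation and 530 nm emission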
Prostate diff = activators of LNCaP prostate cell differentiation, primary screen, flow cytometry side scatter; AID 795, 2007; hit rate 0.56% among 24,000; side scatter shift, % at 10 µM; 4 d;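 active = side scatter shift above 30%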;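 note: androgen-responsive LNCaP prostate cancer cells in charcoal-stripped serum medium; higher shift means more granular cells and more differentiation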
VLA-4 antagonist = inhibitors of LDV-FITC binding to Mn2+-activated VLA-4, primary screen, Jurkat cells; hit rate 0.2% among 24,000; LDV-FITC binding with Mn2+, flow cytometry; 100% = Mn2+-driven binding gain fully reversed; inhibition, % at 10 µM (by protocol); Integrin alpha-4 (Homo sapiens), P13612;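 active = inhibition above 50%; inconclusive = compound itself fluorescent, judged against control cell fluorescence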
Large screens that a line does not name were inactive. The list is not random: actives were taken first. Their share in the collection is about 2.4%. Cut-off read from the data, not from the text of the source, unless noted: active = inhibition above about 30%; inconclusive = no clear call, values can overlap the other calls; inactive = below that.

CCCCCn1c(=N)n(CC(O)COc2ccccc2OC)c2ccccc21 (stereo not drawn)	Prostate diff 34.0
Cc1nc2ccc(F)cc2cc1C(=O)NCC1CCCO1 (stereo not drawn)	VLA-4 allo ag inconclusive, Autofluor Jurkat 3.42, VLA-4 antagonist inconclusive
C=CCOc1ccc(C2C(C(=O)c3ccco3)=C(O)C(=O)N2Cc2cccnc2)cc1 (stereo not drawn)	none
CCN(CC)CCCNc1oc(-c2cccc(Cl)c2)nc1C#N	Prostate diff 32.0
Cc1oc2cc(O)cc(O)c2c(=O)c1-c1ccc2c(c1)OCCCO2	FPR binder 31 (no result: VLA-4 allo ag, Autofluor Jurkat, Prostate diff, VLA-4 antagonist)
COc1ccc(OC)c(NC(=O)C2C3CCC(C3=C(C)C)C2C(=O)O)c1 (stereo not drawn)	FPR binder 38 (no result: VLA-4 allo ag, Autofluor Jurkat, Prostate diff, VLA-4 antagonist)
COC(=O)c1ccccc1S(=O)(=O)N(Cc1cc2cc3c(cc2[nH]c1=O)OCO3)C1CCCCC1	Prostate diff 41.0
COc1cccc2cc(C(=O)C3=C(O)C(=O)N(Cc4ccco4)C3c3cccnc3)oc12 (stereo not drawn)	FPR binder 34.1 (no result: VLA-4 allo ag, Autofluor Jurkat, Prostate diff, VLA-4 antagonist)
CCOC(=O)Cn1c(=O)oc2cc(S(=O)(=O)N3CCCC(C(=O)OCC)C3)ccc21 (stereo not drawn)	VLA-4 allo ag inconclusive, Autofluor Jurkat 3.1, VLA-4 antagonist inconclusive
Cc1cc(N2C(=O)C3C4C=CC(C4)C3C2=O)ccc1Br (stereo not drawn)	none
CCOc1ccccc1N1CCN(c2nc(N)c(C#N)c(CC#N)c2C#N)CC1	VLA-4 allo ag inconclusive, Autofluor Jurkat 5.2, VLA-4 antagonist inconclusive
Cc1ccc(-n2nc(C(=O)N3CCN(C)CC3)c3c4ccccc4n(C)c3c2=O)cc1	none
O=C(Cn1cc2c(n1)CCCCC2)N1CCc2ccccc21	none
CN1CCN(CCCNC(=O)c2cc3c(-c4ccc(Cl)cc4)nn(C)c3s2)CC1	VLA-4 allo ag inconclusive, Prostate diff 57.0, VLA-4 antagonist inconclusive
COc1ccc(NC(=O)CN2C(=O)CC(C)(C)S(=O)(=O)c3ccccc32)cc1	none
O=C(NC1CCCCC1)c1sc(=S)n2c1[nH]c(=O)c1ccccc12	FPR binder 62.2, VLA-4 allo ag inconclusive, VLA-4 antagonist inconclusive
CCOC(=O)Cn1c(=O)oc2cc(S(=O)(=O)Nc3c(C)cc(C)cc3C)ccc21	VLA-4 allo ag inconclusive, Autofluor Jurkat 6, VLA-4 antagonist inconclusive
CCCCC[C@H](O)/C=C/[C@H]1C=CC(=O)[C@@H]1C/C=C\CCCC(=O)O	VLA-4 allo ag 42.0
COc1ccc(C2/C(=C(\O)c3cccc(OC)c3)C(=O)C(=O)N2c2ccccn2)cc1 (stereo not drawn)	none (no result: VLA-4 allo ag, Autofluor Jurkat, Prostate diff, VLA-4 antagonist)
Cc1cc(NC(=O)Nc2cc(C)nn2-c2ccccc2)n(-c2ccccc2)n1	none
CN(CC(=O)N1CC=C(c2ccccc2)CC1)S(=O)(=O)c1cnc[nH]1	none
COC(=O)CSc1nnc(CNC(=O)Cc2ccccc2)n1-c1ccccc1OC	none
COCCN1C(=O)C(=O)/C(=C(/O)c2cccc(OC)c2)C1c1ccco1 (stereo not drawn)	none (no result: VLA-4 allo ag, Autofluor Jurkat, Prostate diff, VLA-4 antagonist)
CCC(CC)C(=O)Nc1c2cnn(-c3ccccc3)c2nc(=O)n1-c1ccccc1	FPR binder 82.6, VLA-4 antagonist 53.0
COc1ccc(C2C(C(=O)c3ccco3)=C(O)C(=O)N2CCOCCO)cc1OC (stereo not drawn)	none (no result: VLA-4 allo ag, Autofluor Jurkat, Prostate diff, VLA-4 antagonist)
CCCOC1(NC(=O)c2ccccc2)C(C)=CC(=O)C=C1C	none
CCCCNC(=O)c1sc(=S)n2c1[nH]c(=O)c1ccccc12	FPR binder 88.9, VLA-4 allo ag inconclusive, VLA-4 antagonist inconclusive
CC(=O)c1c(C)nc(-c2ccc3c(c2)OCO3)n1O	none
CNC(=O)CSc1nnc(-c2cc3c(C)nn(-c4ccccc4)c3s2)n1C	none
N[C@@H](Cc1ccc(O)c(I)c1)C(=O)O	FPR binder 51
O=C(C1=C(O)C(=O)N(Cc2ccco2)C1c1ccccc1)c1cccs1 (stereo not drawn)	FPR binder 71.3 (no result: VLA-4 allo ag, Autofluor Jurkat, Prostate diff, VLA-4 antagonist)
CCOc1ccccc1C(=O)N1CCN=C1SCc1cccnc1	VLA-4 allo ag inconclusive, VLA-4 antagonist inconclusive
Cc1[nH]n2c(=O)c(C#N)c(-c3ccccc3)nc2c1-c1ccccc1	FPR binder 90 (no result: VLA-4 allo ag, Autofluor Jurkat, Prostate diff, VLA-4 antagonist)
CC(C)(C)/C(O)=C(/C#N)c1nc2ccccc2[nH]1	VLA-4 allo ag inconclusive, VLA-4 antagonist inconclusive
Cc1noc(C(=O)N2CC3(C)CC2CC(C)(C)C3)c1Cl (stereo not drawn)	none
Cn1nc(-c2ccc(Cl)cc2)c2cc(C(=O)NCC3CCCO3)sc21 (stereo not drawn)	VLA-4 allo ag inconclusive, VLA-4 antagonist inconclusive
c1cncc(-c2nc3ccccc3o2)c1	FPR binder inconclusive, VLA-4 allo ag inconclusive, FPRL1 binder inconclusive, Autofluor Jurkat 9.82, VLA-4 antagonist inconclusive
O=C1c2ccccc2-c2nc3ncnn3c(-c3ccccc3)c21	Prostate diff 40.0
Cc1cc(N2CCN(C3CCCC3)CC2)n2c(nc3ccccc32)c1C#N	none
C[C@H]1C[C@@H]2[C@H]([C@@H](O)C[C@@]3(C)[C@H]2CC[C@]3(O)C(=O)CO)[C@@]2(C)C=CC(=O)C=C12	none
CCn1c(Cc2ccc(OC)cc2)nnc1SCC(=O)Nc1cccc(C(=O)OC)c1	none
Cc1cccc(C(=O)N2CCC(n3nnc4cc(F)ccc43)CC2)c1	none
CCN(CC)CCCNC(=O)c1cc(-c2ccc(Cl)c(Cl)c2)on1	Prostate diff 48.0
COc1cccc(C2C(C(=O)c3cccs3)=C(O)C(=O)N2c2cc(C)on2)c1 (stereo not drawn)	none (no result: VLA-4 allo ag, Autofluor Jurkat, Prostate diff, VLA-4 antagonist)
CSc1nc(-c2ccccc2O)nc(-c2ccccc2O)n1	VLA-4 allo ag inconclusive, VLA-4 antagonist inconclusive
CCOC(=O)c1c(C)oc2c1c(/C=N/c1ccccn1)c(O)c1ccccc12	VLA-4 allo ag inconclusive, Autofluor Jurkat 8.86, VLA-4 antagonist inconclusive (no result: FPR binder, FPRL1 binder)
COc1ccc(CNC(=O)C2CCN(S(=O)(=O)c3cccc4cccnc34)CC2)cc1	VLA-4 allo ag inconclusive, VLA-4 antagonist inconclusive
Cc1nc(C)c(C(=O)C2=C(O)C(=O)N(CCN3CCOCC3)C2c2cccs2)s1 (stereo not drawn)	none (no result: VLA-4 allo ag, Autofluor Jurkat, Prostate diff, VLA-4 antagonist)
CC(=O)Nc1cccc(C(=O)Oc2cccc(C)c2)c1O	VLA-4 antagonist 61.0
COc1cc(C2C(C(=O)c3ccc(C)o3)=C(O)C(=O)N2c2cc(C)on2)cc(Br)c1O (stereo not drawn)	none
COc1ccc(-c2nc(-c3ccc(Br)o3)no2)cc1OC	FPRL1 binder 30.6
COCCN1C(=O)C(O)=C(C(=O)c2cccs2)C1c1ccccc1 (stereo not drawn)	FPR binder 59.8 (no result: VLA-4 allo ag, Autofluor Jurkat, Prostate diff, VLA-4 antagonist)
O=C(O)c1ccc2c3c(ncnc13)-c1ccccc1C2=O	none
Cc1ccc(N2CCN(C(=S)c3ccc(N(C)C)cc3)CC2)cc1	VLA-4 allo ag inconclusive, Autofluor Jurkat 3.52, VLA-4 antagonist inconclusive
CCN(CC)c1ccc2c(c1)CCCN2	VLA-4 allo ag inconclusive, Autofluor Jurkat 4.49, VLA-4 antagonist inconclusive
